B2AR arrestin ag – qHTS assay of beta-arrestin-biased ligands of beta2-adrenergic receptor: NCGC Sytravon Library Screen; Potency, µM (series often up to 46.1 µM), actives largely listed as activators; 44,000 tested, under 10 active; HTLA Tango cells, beta-arrestin recruitment, luciferase luminescence, 18 h; Beta-2 adrenergic receptor (Homo sapiens), P07550;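 note: potency is the fitted concentration of half-maximal effect; 0% = DMSO and full agonism = EC100 isoproterenol or metaproterenol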
Target sequence (P07550 whole entry, looked up): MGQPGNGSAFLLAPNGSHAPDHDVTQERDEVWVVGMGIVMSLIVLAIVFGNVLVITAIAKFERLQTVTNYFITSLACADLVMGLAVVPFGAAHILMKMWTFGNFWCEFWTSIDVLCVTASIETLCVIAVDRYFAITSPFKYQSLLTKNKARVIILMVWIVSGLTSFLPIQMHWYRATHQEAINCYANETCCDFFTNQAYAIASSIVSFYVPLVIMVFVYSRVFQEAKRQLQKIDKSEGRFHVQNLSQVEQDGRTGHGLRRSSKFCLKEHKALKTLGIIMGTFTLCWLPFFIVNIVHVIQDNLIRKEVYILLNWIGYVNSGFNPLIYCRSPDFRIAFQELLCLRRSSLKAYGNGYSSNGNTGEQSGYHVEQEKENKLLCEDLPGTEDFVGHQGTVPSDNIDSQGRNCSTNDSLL
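Tango cell line, 1% FBS DMEM; cpd titration up to 46 microM; 18 hr, 37 degrees C, 5% CO2. Luciferin/ATP substrate mix added, 15 min RT, luminescence. %Activity, CRC fitting, curve-class categorization.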
HTT-AS act – Primary qHTS for Identification of Small Molecule Activators of Huntingtin-Antisense Promoter Activity | Potency, µM (titrated, usually from 57.5 µM), inactives show at the highest dose activity change, positive = activation, actives largely listed as activators | HEK293 HTT-AS promoter firefly luciferase reporter, 24 h; response scale: percent change from vehicle, -100% = no light | AID 1508624, 2021 | actives 0.24% (n = 48,000); note: potency is the fitted concentration of half-maximal effect; nearly all actives have a fitted effect of over 55% in size
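Firefly luciferase signal from promoter-reporter HEK293 cells was scaled between vehicle (0%) and zero RLU (-100%). Compounds were tested at final concentrations of up to 57.5 uM over 24 h at 37 degrees C. PTC124 at 50 uM final served as control inhibitor.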
HTT promoter inh – Primary qHTS for Identification of Small Molecule Inhibitors of Huntingtin Promoter Activity; HEK293 HTT promoter firefly luciferase reporter, 24 h; AID 1508623, 2021; actives 0.93% (n = 48,000); Potency, µM (top dose mostly 57.5 µM), without a hit: at the highest dose activity change, negative = inhibition, hits mostly inhibitors; note: potency is the fitted concentration of half-maximal effect; nearly all actives have a fitted effect of over 50% in size
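HEK293 luciferase promoter-reporter cells (2,500/well) plated 24 h, then compounds added at up to 57.5 uM final for 24 h at 37 °C. Firefly luminescence by Dual-Glo, normalized to vehicle (0%) and zero RLU (-100%).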
GALK inh – qHTS Assay for Inhibitors of Human Galactokinase (GALK): NCGC Sytravon Library Screen | recombinant GALK, Kinase-Glo ATP luminescence, 1 h | Potency, µM (highest dose often 57.5 µM), for inactives: at the highest dose activity, negative = inhibition, actives largely listed as inhibitors | 44,000 tested, under 10 active | AID 1347072, 2019;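 note: plate controls were full GALK reaction for no effect and reaction lacking GALK for full effect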
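5 nM GALK with 35 µM ATP and 100 µM galactose in HEPES pH 8.0, MgCl2, NaCl, DTT, BSA; 1 h RT reaction, remaining ATP detected by Kinase-Glo Plus luminescence after 10 min; qHTS concentration series.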
DRV1 agonist – qHTS for Agonists of Human Resolvin D1 Receptor DRV1; Probable G-protein coupled receptor 32 (Homo sapiens), O75388; CHO-K1 GPR32 beta-arrestin PathHunter luminescence, 90 min; zero percent set by DMSO-only wells; activation, % at 76.9 µM; actives 2.5% (n = 48,000);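 active = activation of at least 60% and not above a set upper limit, about 1 call in 100 departs from these limits; inconclusive = activation of 40% to 60%, or above that upper limit; inactive = activation under 40%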; note: 0% is about no effect
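Agonism was scored by beta-Gal fragment complementation (chemiluminescent read, 1 h detection at ambient temperature) reporting beta-arrestin binding to GPR32 in engineered CHO-K1 cells. Compound treatment lasted 90 min at 37 C, normalized to a DMSO basal control.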
TSG101-PTAP inh – qHTS Validation Assay for Inhibitors of HIV-1 Budding by Blocking the Interaction of PTAP/TSG101: Sytravon Library Screen; Tumor susceptibility gene 101 protein (Homo sapiens), Q99816; Fluorescence polarization, FITC-PTAP peptide/Tsg101, 20 min; Potency, µM (highest dose often 115 µM), most hits filed as inhibitors; 44,000 tested, under 10 active; note: potency is the fitted concentration of half-maximal effect; 0% is about no effect
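Fluorescence polarization binding of Tsg101 binding domain (10 uM final) to FITC-labeled PTAP-motif peptide (50 nM final) in HEPES pH 7.5/NaCl/Tween 20/EDTA/TCEP buffer; 20 min at r.t. Actives by curve class, <25 µM, efficacy <60% inhibition.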
* = called active by the depositor; i = inactive; ? = inconclusive; · = no result given. Rows were chosen to be rich in hits. Some 3.7% of all compounds tested hit in one or more screens of this group. Unless noted, calls come from the whole dose curve; as a rule, active = well fitted curve in the direction sought with a large enough effect; inconclusive = small, poorly fitted or top-dose-only effect, or another doubt; inactive = no such curve, though single readings can be large; an effect the other way counts as inactive or inconclusive.

SMILES	B2AR arrestin ag	HTT-AS act	HTT promoter inh	GALK inh	DRV1 agonist	TSG101-PTAP inh
CCC(C)NC(=O)C1CCN(C(=O)c2cc3sccc3n2Cc2ccc(Cl)cc2)CC1 (stereo not drawn)	i	-54%	8.9µM*	6%	7	i
C[C@]12CC[C@@H]3c4ccc(O)cc4CC[C@H]3[C@H]1[C@@H](O)[C@@H](O)[C@H]2O	·	9%	15%	·	·	·
Cn1cc[nH]c1=S	·	-1%	12%	·	65*	·
Cc1ccccc1C(C(=O)NC1CCCCC1)N(C(=O)Cn1ccnc1C)c1cccc(F)c1 (stereo not drawn)	·	?	7%	·	·	·
Cc1c(O)cccc1C(=O)N[C@@H](CSc1ccccc1)[C@H](O)CN1C[C@H]2CCCC[C@@H]2C[C@@H]1C(=O)NC(C)(C)C	·	-44%	?	·	·	·
COc1ccc(-c2ccc3c(N4CCOCC4)nc(N4C[C@@H](C)O[C@@H](C)C4)nc3n2)cc1CO	·	-23%	?	·	·	·
COc1cc(OC)cc(-c2ccc3ncc4ccc(=O)n(-c5ccc(N6CCNCC6)c(C(F)(F)F)c5)c4c3c2)c1	·	-34%	?	·	·	·
COc1cccc(CC(=O)Nc2ccc(-c3nc4ccccc4s3)cc2)c1	i	?	36%	0%	?	i
Cc1ccc(Cl)cc1-n1ncc2c(NCCc3ccccc3)ncnc21	i	?	-14%	3%	101*	i
CCOc1ccc(-c2cc(CCCC(=O)NCCc3ccc(SC)cc3)no2)cc1	i	-79%	0.79µM*	-9%	17	i
Cc1ccc(Cl)cc1-n1ncc2c(NCc3ccc(F)cc3)ncnc21	i	-28%	?	2%	26	i
CCCCc1nn2c(=O)cc(COC(=O)c3cccc(NC(=O)CCc4ccccc4)c3)nc2s1	i	0.25µM*	72%	-2%	-7	i
CCn1c(=O)sc2cc(NS(=O)(=O)c3ccc(F)c(C)c3)ccc21	i	-52%	14µM*	0%	18	i
C[C@@H]1CN(CC(=O)Nc2ccc3c(c2)Cc2cccc(-c4cc(=O)cc(N5CCOCC5)o4)c2S3)C[C@H](C)O1	·	-37%	?	·	·	·
Cc1c(CN2CCN(C(=O)C(C)C)CC2)sc2c(N3CCOCC3)nc(-c3cnc(N)nc3)nc12	·	-36%	?	·	·	·
CC(C)(C)OC(=O)N1CCc2nc(N3CCN(c4ncccn4)CC3)ncc2C1	i	-6%	17%	0%	62*	i
Cc1cc(C)cc(OCC(=O)Nc2ccc(-c3nc4ccccc4s3)cc2)c1	i	?	40%	2%	72*	i
Cc1cc2nc(-c3cccc(NC(=O)COc4ccc(C(C)C)cc4)c3)oc2cc1C	i	1µM*	74%	8%	-6	i
COc1cc(NS(=O)(=O)c2ccc3[nH]c4c(c3c2)CCCC4)cc(OC)c1OC	i	-55%	?	0%	82*	i
Cc1ccc(NC(=O)CCOc2ccccc2)cc1	i	10µM*	48%	-3%	-9	i
CN(C)S(=O)(=O)c1ccc2c(c1)C(=Cc1cc3c([nH]1)CCCC3)C(=O)N2	·	-37%	?	·	·	·
O=C(NCc1cccnc1)C(=O)NCC(c1cccnc1)N1CCN(c2ccc(F)cc2)CC1 (stereo not drawn)	i	-15%	?	3%	5	i
COc1ccc(-c2csc(=Nc3ccccc3)n2CCO)cc1F	i	21%	?	8%	96*	i
CC(=O)Nc1ccc2nc(SCCOc3ccccc3)sc2c1	i	16%	14%	5%	118*	i
COc1ccc(-c2noc(N3CCC(C(=O)Nc4cccc(C)c4C)CC3)n2)cc1	i	-59%	2.8µM*	0%	-14	i
SMILES	B2AR arrestin ag	HTT-AS act	HTT promoter inh	GALK inh	DRV1 agonist	TSG101-PTAP inh
COc1ccc(NC(=O)c2c(C)oc3ccc(O)c(CN4CCCC(C)C4)c23)cc1 (stereo not drawn)	i	·	·	5%	61*	i
Cc1[nH]c(=O)[nH]c(=O)c1S(=O)(=O)N1CCN(c2cccc(Cl)c2)CC1	i	-4%	-1%	1%	9	i
Cc1cc(C(C)Nc2ccccc2)c2nc(N3CCOCC3)cc(=O)n2c1 (stereo not drawn)	·	-27%	-17%	·	·	·
COc1ccc(C(=O)NCCn2cc(SCc3cccc(F)c3)c3ccccc32)cc1OC	i	-58%	25µM*	-2%	36	i
CCOC(=O)[C@H]1O[C@H]1C(=O)N[C@@H](CC(C)C)C(=O)NCCC(C)C	·	-7%	-10%	·	·	·
Clc1cccc(-c2nnnn2Cc2cccnc2)c1Cl	·	-10%	-6%	·	·	·
CCc1ccccc1NC(=O)c1ccc(Cn2nc(N3CCN(c4ccccc4)CC3)ccc2=O)o1	i	-42%	?	0%	63*	i
COc1ccc(S(=O)(=O)N2CCC(c3nnc(-c4ccccc4C)o3)CC2)c(OC)c1	i	-31%	?	0%	16	i
NC(=O)c1cccc2[nH]c(-c3ccc([C@H]4CCCN4)cc3F)nc12	·	?	7%	·	·	·
Cc1ccc(NC(=O)C2CCN(S(=O)(=O)c3c(C)noc3/C=C/c3ccco3)CC2)cc1C	i	-24%	?	-1%	-27	i
OCCn1cc(-c2cnc3nnn(Cc4ccc5ncccc5c4)c3n2)cn1	·	5%	0%	·	·	·
CCOc1c(CC2C(=O)Nc3ccc(Br)cc32)cccc1OC (stereo not drawn)	i	-42%	?	0%	?	i
